Source: PubChem
Many of the other results were omitted from the sample, so hits are more common in it than they were.
Pf Dd2 inh = qHTS Primary assay for Inhibitors of Plasmodium falciparum Dd2 growth in vitro; P. falciparum Dd2 growth, SYBR Green, 72 h; Potency, µM (series often up to 28.9 µM), for inactives: at the highest dose activity, negative = inhibition, most hits filed as inhibitors; 4.3% of 120,000 active; AID 1347417, 2020; active means well fitted inhibition curve with a large enough effect;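 further: plate controls were DMSO vehicle for no effect and reference drug for full effect; nearly all actives have a fitted effect of over 65% in size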
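Readout: SYBR Green fluorescence, 485 nm excitation, 535 nm emission, after ~16 h lysis at 37C. Before that, Dd2-infected red cells (2.5% hematocrit) grew 72 h with compound, 29 uM top final concentration.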
An asterisk follows results filed as active; [ ] = dose if it differs, or a comment. Potency means the concentration at half of the fitted maximal effect.

How did Cc1ccc(C(=O)NCC2(C)CCOCC2)s1 do in these assays?
Pf Dd2 inh: -12%

What do the screens show for `COc1ccc(-n2ncc(C(=O)N3CCN(C(=O)c4ccco4)CC3)c2C2CCN(C(=O)OC(C)(C)C)CC2)cc1`?
Pf Dd2 inh: 38%

How did COc1cc(OC)c(OC)cc1CN1CCc2nc(Nc3ccc4c(c3)OCCO4)ncc2C1 do in these assays?
Pf Dd2 inh: 10µM*

How did O=C1COCCN1C1CCN(Cc2ccccc2)CC1 do in these assays?
Pf Dd2 inh: 5%[44.1 µM]

How did CC(=O)N1CCCN(S(=O)(=O)c2ccccc2)CCC(=O)NCC1 do in these assays?
Pf Dd2 inh: -12%

How did O=C(c1ccc(Cl)cc1)N1CC2(CCN(CC3CCCCC3)CC2)Cc2ccccc21 do in these assays?
Pf Dd2 inh: 5.6µM*

Results for CN1c2cc(C(=O)N3CCN(c4ccc(F)cc4)CC3)ccc2C(=O)N2CCCCCC21 (centres undefined) ?
Pf Dd2 inh: inactive

Results for O=C1CC(c2ccccc2)N(C(=O)C2CC2)CCCN(C(=O)c2cccs2)CCN1 (centres undefined) ?
Pf Dd2 inh: -18%

How did CCOc1ccc(C(=O)Nc2ccc3ncnc(N4CCCCC4)c3c2)cc1 do in these assays?
Pf Dd2 inh: inactive

How did CCc1ccccc1Nc1nn2c(=O)c3ccc(C(=O)NC(C)c4ccccc4)cc3nc2s1 (centres undefined) do in these assays?
Pf Dd2 inh: 1µM*

How did COc1ccc(O)cc1CN1CCC2(CCNCC2)C1 do in these assays?
Pf Dd2 inh: -15%

Results for COc1ccccc1C(=O)N1CCC2(CC1)NC(=O)N(c1cccc(F)c1)N2 ?
Pf Dd2 inh: inactive

How did Cc1ccc(-c2nnc(C3CN(C(=O)c4cccc(F)c4)CC34CCOCC4)o2)cc1 (centres undefined) do in these assays?
Pf Dd2 inh: 4µM*

What do the screens show for `CC(C)N1C[C@H](O)C[C@H]1c1nnc2n1CCN(C(=O)C1CCC1)CC2`?
Pf Dd2 inh: -9%

Results for Cc1ccc(C(=O)N2CCc3nc(C4CC4)nc(-c4ccc(Cl)cc4)c3CC2)cc1 ?
Pf Dd2 inh: -15%

Results for CCCCN(CC)CCCNC(=O)c1cc2c(=O)[nH]c3ccccc3c2n1C ?
Pf Dd2 inh: 8.9µM*

Results for COCCNC(=O)[C@@H]1CCC[C@@H](NC(=O)c2ccccc2)CN(C)C(=O)C1 ?
Pf Dd2 inh: 17%[44.1 µM]

What do the screens show for `CCn1nc(CC(C)C)cc1C(=O)N1CCN(c2nc(C)cc(C)n2)CC1`?
Pf Dd2 inh: -8%

Results for COc1cccc(C(=O)N2CCC3(CC2)NC(=O)N(c2ccccc2)N3)c1 ?
Pf Dd2 inh: inactive

Results for COc1ccc(CN(C)Cc2ccncc2C)c(OCC(O)CN2CCCC2)c1 (centres undefined) ?
Pf Dd2 inh: 2.8µM*

Results for CCOc1ccc2c(n1)CCN(C(=O)c1ccc(OC)cc1OC)C2 ?
Pf Dd2 inh: 6%

Results for CCc1cccc2c(C(CC(=O)NCCC(C)C)c3cccc(OC)c3OC)c[nH]c12 (centres undefined) ?
Pf Dd2 inh: -10%

How did Cc1ccc(CN2CCC(CNC(=O)Nc3ccc(Cl)cc3)C2)cc1 (centres undefined) do in these assays?
Pf Dd2 inh: inactive

Results for O=C(Nc1cccc(OC(F)(F)F)c1)c1cc(-c2ccc[nH]2)n[nH]1 ?
Pf Dd2 inh: -24%

What do the screens show for `COCC(=O)NCC1(COc2cccnc2)C[C@@H](O)[C@@H](O)C1` (some centres undefined)?
Pf Dd2 inh: 16%[44.1 µM]

What do the screens show for `Cc1noc(C)c1-c1cc2cc(CN(C)C)oc2c(Nc2ccncn2)n1`?
Pf Dd2 inh: inactive

What do the screens show for `O=C1Nc2ccccc2OCC12CCN(Cc1ccncc1)CC2`?
Pf Dd2 inh: -27%[44.1 µM]

Results for Cc1ccc(-c2nc3sc(CCNC(=O)c4ccco4)c(C)n3n2)cc1 ?
Pf Dd2 inh: inactive

What do the screens show for `COc1ccnc(-c2nnc3ccc(NC4CCOCC4)nn23)c1`?
Pf Dd2 inh: inactive

Results for O=C(c1cccc(Cl)c1)N1CCN(C(=O)c2nnn3c2COC(c2ccc(F)cc2)C3)CC1 (centres undefined) ?
Pf Dd2 inh: -1%

How did CCC(=O)N(C1CCOCC1)C1CCN(S(=O)(=O)c2ccc3c(c2)CCCC3)CC1 do in these assays?
Pf Dd2 inh: -8%

What do the screens show for `Cc1nc([C@H]2CCN(Cc3cccnc3)C[C@H]2NC(=O)C2CC2)n[nH]1`?
Pf Dd2 inh: 30%

What do the screens show for `CC1(C)[C@H](Cc2cc(COc3ccccc3)on2)C[C@@H]1NC(=O)COc1ccccc1`?
Pf Dd2 inh: 8.9µM*

What do the screens show for `CCc1nn(-c2ccc(OC)cc2)c(Oc2ccccc2F)c1CCC(=O)NCCOC`?
Pf Dd2 inh: inactive
